HCMV antiviral – qHTS Assay for inhibitors of the human cytomegalovirus (HCMV). HFF cells, HCMV-luciferase reporter, 72 h; hits give low values. 410,000 compounds, 4.5% hits. activity change, negative = inhibition, % at 57.5 µM. AID 1259415, 2018; in the data active means activity change below about -60%; inconclusive means no clear call, values can overlap the other calls; inactive means above about -39%; further: on the % scale 0 is the no-effect control and ±100 the full control effect
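Screen run at 2 compound doses on HFFs infected with reporter HCMV, MOI 1 PFU/cell. Luciferase activity from cell lysates at 72 h post infection gave inhibition relative to buffer-only and Salinomycin wells.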
HCV inh – qHTS Assay for Inhibitors of Hepatitis C Virus (HCV); Huh7.5.1 HCVcc-Cre infection, luciferase reporter, 44 h; Potency, µM (highest dose often 41.8 µM), without a hit: at the highest dose activity change, negative = inhibition, most hits filed as inhibitors; 340,000 compounds, 3.4% hits; AID 651820, 2012; further: potency means the concentration at half of the fitted maximal effect; on the % scale 0 is the no-effect control and ±100 the full control effect
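Infectious HCVcc-Cre (~0.5 moi) was added to cells just after compound, with cells seeded 4 h earlier at 1,000 per well. Luciferase activity after 44 h culture reported infection; substrate was incubated 15 min at room temperature before reading.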
Shiga toxin inh – A qHTS for Small Molecule Inhibitors of Shiga Toxin | Vero cells, Shiga toxin protein synthesis inhibition reporter | inhibition, % at 38.7 µM | 290,000 compounds, 9.2% hits | AID 2315, 2010; in the data active means inhibition mostly above about 28%, no sharp cut-off; inactive means mostly below about 43%; further: 0% is about no effect
Pf growth 96h – Primary qHTS for delayed death inhibitors of the malarial parasite plastid, 96 hour incubation; Potency, µM (titrated, usually from 28.7 µM), inactives show at the top dose activity change, negative = inhibition, most hits filed as inhibitors; 320,000 compounds, 6.9% hits; P. falciparum luciferase reporter growth, 96 h; further: potency means the concentration at half of the fitted maximal effect; on the % scale 0 is the no-effect control and ±100 the full control effect
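96 h incubation, 37 C, 5% CO2, of luciferase-reporter P. falciparum-infected RBCs (2% hematocrit, 0.05% parasitemia final) with test compounds; endpoint luminescence.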
Cycloheximide cs – Cycloheximide Counterscreen for Small Molecule Inhibitors of Shiga Toxin. cell reporter, cycloheximide protein synthesis inhibition counterscreen. max response, %. 300,000 compounds, 12% hits. AID 2314, 2010; in the data active means max response mostly above about 13%, no sharp cut-off; inactive means mostly below about 14%; further: read at 38.3 µM for the half of the compounds with a filed dose; 0% is about no effect
Pf growth 48h – Primary qHTS for delayed death inhibitors of the malarial parasite plastid, 48 hour incubation. P. falciparum luciferase growth in erythrocytes, 48 h. Potency, µM (top dose mostly 28.7 µM), for the others: top-dose activity change, negative = inhibition, most hits filed as inhibitors. 310,000 compounds, 5.9% hits. AID 504832, 2011; further: potency means the concentration at half of the fitted maximal effect; on the % scale 0 is the no-effect control and ±100 the full control effect
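A one-generation exposure of luciferase-tagged malaria parasites in RPMI 1640/Albumax erythrocyte culture, 37 C and 5% CO2. Inhibition is inferred from decreased luminescence after adding detection reagent.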
* = called active by the depositor; i = inactive; ? = inconclusive; / = no result given; ! = a repeat was not active; [ ] = another dose, or the depositor's remark. Compounds with a hit are over-represented: about 21% of the library has one in this group of screens. Unless noted, the call rests on the fitted dose curve; in most records, active means well fitted inhibition curve with a large enough effect; inconclusive means small, poorly fitted or top-dose-only effect, or another doubt; inactive means no such curve, though single readings can be large or run the other way.

SMILES | HCMV antiviral | HCV inh | Shiga toxin inh | Pf growth 96h | Cycloheximide cs | Pf growth 48h
O=C(c1cc2ccccc2s1)N1CCOCC1 | 25.2 | 18.8% | 26.2 | -0.9% | 10.1 | 35.1%
COc1ccc(NC2=CC(=O)CC(c3ccccc3)C2)c(OC)c1 (stereo unspecified) | -22.4 | -2.3% | 28.0 | ? | 37.1* | ?
CCCC(=O)N1CCCC1(C)C(=O)Nc1ccc(OC(F)F)cc1 (stereo unspecified) | 14.2 | / | / | / | / | /
Cc1ccc(Oc2coc3cc(O)ccc3c2=O)cc1 | 50.1 | 7.3% | 29.4 | 2.4% | 31.3* | -10.9%[0.00184 µM]
O=c1cc(CN2CCN(Cc3ccccc3)CC2)c2cc(O)ccc2o1 | ? | -16.8% | 14.4 | ? | 0.7 | -23.6%
CC(C)c1ccc(OCc2ccc(C(=O)N3CCCC3)o2)cc1 | 32.0 | ? | 154.8* | 41.1% | 111.0* | 0.7%
COC(=O)c1scc(-c2ccc(C)cc2)c1S(=O)(=O)N1CCN(c2cccc(OC)c2)CC1 | -20.0 | / | / | / | / | /
CN(C(=O)c1ccc(COc2ccccc2Br)o1)c1ccccc1 | 16.2 | 13.7% | 27.0* | -20.2% | 15.3* | -26.6%
COc1ccc(NC(=O)c2ccco2)cc1NC(=O)COc1cc(C)ccc1C(C)C | -79.4* | / | / | / | / | /
Cc1cc(C)cc(OCC(=O)NCC(c2ccc(Cl)cc2)N2CCCCC2)c1 (stereo unspecified) | -2.9 | / | / | / | / | /
Cc1ccc(C(=O)CCC(=O)N2CCN(C/C=C/c3ccccc3)CC2)cc1 | 28.4 | / | / | / | / | /
O=C(C(NS(=O)(=O)c1cccs1)c1ccccc1)N1CCN(c2ccccc2)CC1 (stereo unspecified) | 97.8 | -4.9% | 11.7 | 11.7µM* | -1.7 | ?
CC1(C)CC(=O)C/C(=N\NC(=S)NCc2ccccc2)C1 | -23.3 | -5.0% | 35.8 | ? | 8.6 | ?
CSc1cc2c(s1)c1cnn(Cc3ccccc3F)c(=O)c1n2C | / | / | -12.1 | / | -11.0 | /
Cc1cc(-c2nnco2)c(C)n1-c1ccccc1 | 70.3 | 17.1% | 63.1 | ? | 37.1* | 48.0%
Cc1nc2cc3c(cc2c(C)c1C(=O)OC(C)C)OCO3 | -32.3 | ? | 29.2* | 39.2% | 40.4* | 36.3%
C[C@@H]1O[C@@H](O[C@H]2C[C@@H](O)[C@]3(CO)[C@H]4[C@H](O)C[C@]5(C)[C@@H](C6COC(=O)C6)CC[C@]5(O)[C@@H]4CC[C@]3(O)C2)[C@H](O)[C@H](O)[C@H]1O (stereo partly specified) | -97.1* | 1µM*! | -23.7 | -24.7% | -8.6 | 3.6%
CC(NC(=O)Cn1c(=O)oc2cc(S(=O)(=O)N3CCCCCC3)ccc21)c1ccccc1 (stereo unspecified) | 21.8 | / | / | / | / | /
COc1ccccc1NC(=O)CCS(=O)(=O)c1cc2c3c(c1)CCN3C(=O)CC2 | -6.6 | / | / | / | / | /
COc1ccc(OC)c2sc(N3CCN(C(=O)c4ccc5c(c4)CCCC5)CC3)nc12 | -3.4 | / | / | / | / | /
O=C(NCC1CC1)c1cccs1 | 18.1 | / | / | / | / | /
C/C(=N\NC(N)=S)C1C2C3CC4C5CC(C42)C1C53 (stereo unspecified) | -62.4* | ? | 1.3 | ? | -0.3 | ?
Oc1ccc(-c2cn3cc(C(F)(F)F)ccc3n2)cc1 | -26.7 | -2.7% | 18.0 | 79.8% | 9.8 | 82.7%
COc1ccc(NS(=O)(=O)c2ccc(N3CCCCC3)c(N)c2)cc1 | ? | 2.82µM* | / | ? | / | -23.3%
CNC(=O)c1cnc(-c2ccccc2)nc1-c1ccccc1 | -30.8 | 16.1% | -6.2 | 33.2% | -0.9 | 9.5%
SMILES | HCMV antiviral | HCV inh | Shiga toxin inh | Pf growth 96h | Cycloheximide cs | Pf growth 48h
CC1S/C(=N/N=C2CCCCC2)NC1=O (stereo unspecified) | 48.2 | 13.0% | 32.7 | i | 30.1* | 18.6%
COc1ccc(CCNC(=O)c2ccc(CN3CCOCC3)cc2)cc1 | ? | ? | 6.5 | 30.3% | 3.9 | /
CN1CCC(OC(=O)c2ccccc2)CC1 | -0.7 | 13.2% | -3.0 | -18.6% | 2.4 | -1.7%
COc1ccc(OC)c(CNC(=O)Cc2ccc(NC(=O)N3CCCCc4ccccc43)cc2)c1 | 11.1 | / | / | / | / | /
CC(C)c1ccc(N=C2NN=C(c3cccs3)CS2)cc1 | -1.1 | ? | 86.8* | 41.9% | 40.8* | 58.7%
COCc1cc(CN(C)C(=O)c2oc3c(F)cccc3c2C)[nH]n1 | -15.2 | 4.4% | 13.1 | 13.1µM* | 23.7* | 10.8%
Cc1cccc(/C=C2\CCC(C3CCCC3)C2=O)c1 (stereo unspecified) | -37.0 | 43.2% | 13.6 | 14.0% | 14.8* | 32.7%
Cc1ccc(SCC(c2ccccc2)N2CCN(CC(C)C)CCC2=O)cc1 (stereo unspecified) | / | / | 89.1* | / | 42.5* | /
COc1ccc(OCC(O)CNC(=O)c2ccccc2C(=O)O)cc1 (stereo unspecified) | -10.3 | -29.2% | -4.6 | ? | 10.1 | -3.7%
COc1ccc(-c2cc(C(=O)Nc3c(Cl)cccc3Cl)no2)cc1OC | 10.5 | / | / | / | / | /
C=C1C(=O)O[C@@H]2C[C@@H](C)[C@@H]3C=CC(=O)[C@@]3(C)[C@@H](O)[C@H]12 | -99.9* | 1.41µM* | -16.6 | 1.04µM* | -10.1 | 0.828µM*
COC(=O)c1ccccc1C(=O)c1ccc(OCCN2CCCCC2)cc1 | / | / | / | -20.8% | / | -23.3%
CCc1ccc(C(=O)Nc2ccc(C)c(NS(C)(=O)=O)c2)cc1 | ? | ? | 39.2 | -6.0% | 7.6* | 36.0%
Cc1cccc(C)c1NC(=O)Nc1ccc2c(c1)OCO2 | -18.1 | 4.8% | 37.7 | -1.8% | 27.0 | ?
Cc1ccc(-c2nnc(SCC(=O)N3CCCC3)o2)cc1 | -13.4 | -0.4% | 56.4 | 2.6% | 17.0* | 29.4%
CN(CC(O)CON=C1c2ccccc2-c2ccccc21)S(=O)(=O)c1ccc(Br)cc1 (stereo unspecified) | -19.1 | ? | -18.4 | ? | -0.7 | 6.57µM*
Cc1cccc(Nc2nnc(SCC(=O)NCC3CCCO3)s2)c1C (stereo unspecified) | -32.4 | 1.6% | / | / | / | /
O=S(=O)(NCCNc1ncc(C(F)(F)F)cc1Cl)C(F)(F)F | -71.5* | ? | 57.0* | 31.1% | 27.4 | 5.7%
CCc1cc(C(=O)O)c(NC(=O)c2cc(OC)c(OC)c(OC)c2)s1 | -33.7 | -2.4% | 10.3 | 34.9% | 4.9 | ?
COC(=O)c1sc(-c2ccccc2)cc1NC(=O)Nc1ccc(F)cc1 | -29.5 | / | / | / | / | /
OCCNc1nc(N2CCCCC2)nc2ccccc12 | -12.1 | -5.7% | -8.5 | -2.4% | -2.6 | ?
O=c1oc2ccccc2n1Cc1ccccc1 | -5.7 | 14.4% | -7.5 | 41.2% | -5.3 | 45.1%
CC(C)N(CCNCC(O)COc1ccc(C(C)(C)c2ccccc2)cc1)C(C)C (stereo unspecified) | -24.0 | -18.5% | -6.8 | ? | 8.9 | ?
O=C(NC1CCCC1)c1cc2c(ccc3ccccc32)o1 | 40.5 | ? | 59.6* | 7.2% | 43.7* | /

Screens deposited in PubChem BioAssay by National Center for Advancing Translational Sciences (NCATS).
